PubChem BioAssay (NCI)
This is part of a sample that, as a whole, favours compounds with a hit. Of some 83,000 tested, about 20% had one in any assay.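 Cells were grown in 96-well plates and exposed to the test compound at a single concentration for 48 hours; results are reported as percent growth, with values below 10 considered active.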 Calls of active or inactive are those of the source.

How the values were obtained:
Assay in all cases: NCI-60 one-dose screen, 48 h (100 = growth as untreated, 0 = no growth, -100 = all killed)
Conditions in all cases: 10 µM unless noted
NCI-H23 lung = test system: NCI-H23 lung
NCI-H226 lung = test system: NCI-H226 lung
NCI-H322M lung = test system: NCI-H322M lung
HOP-62 NSCLC = test system: HOP-62 NSCLC
NCI-H460 lung = test system: NCI-H460 lung
HOP-92 NSCLC = test system: HOP-92 NSCLC
NCI-H522 lung = test system: NCI-H522 lung
A549/ATCC NSCLC = test system: A549/ATCC NSCLC
786-0 renal = test system: 786-0 renal
COLO 205 colon = test system: COLO 205 colon

Measured: growth

C[C@@H]1COC(Nc2ccc3ncnc(Nc4ccc(OCc5nccs5)c(Cl)c4)c3c2)=N1
active: NCI-H522 lung 2.8% | COLO 205 colon -9.99%
inactive: NCI-H23 lung 46.8% | NCI-H226 lung 17.1% | NCI-H322M lung 20.1% | HOP-62 NSCLC 17.5% | NCI-H460 lung 57.9% | HOP-92 NSCLC 10.3% | A549/ATCC NSCLC 40.3% | 786-0 renal 50%

CC(C)(C)C(=O)OCOP(=O)(OCOC(=O)C(C)(C)C)C1CCCN(OC(=O)c2ccccc2)C1=O (stereo not given)
inactive: NCI-H23 lung 16.8% | NCI-H226 lung 34.9% | NCI-H322M lung 21.2% | HOP-62 NSCLC 22.8% | NCI-H460 lung 15.6% | HOP-92 NSCLC 29.3% | NCI-H522 lung 12.9% | A549/ATCC NSCLC 24.6% | 786-0 renal 17.8% | COLO 205 colon 14.3%

CN(C)C/C=C/C(=O)Nc1cc2c(Nc3ccc(F)c(Cl)c3)ncnc2cc1O[C@H]1CCOC1
active: NCI-H23 lung -11.7% | NCI-H226 lung -7.37% | NCI-H322M lung -16.4% | HOP-62 NSCLC -10.8% | NCI-H460 lung 4.3% | HOP-92 NSCLC -11.5% | NCI-H522 lung -55.6% | A549/ATCC NSCLC 3.14% | 786-0 renal 8.66% | COLO 205 colon -65.1%

O=C(Cc1ccccc1)Nc1nnc(NC2CCN(c3nnc(NC(=O)Cc4ccccc4)s3)CC2)s1
inactive: NCI-H23 lung 96.1% | NCI-H226 lung 98.7% | NCI-H322M lung 35.3% | HOP-62 NSCLC 75.9% | NCI-H460 lung 93.3% | HOP-92 NSCLC 94.5% | NCI-H522 lung 72.5% | A549/ATCC NSCLC 34.4% | 786-0 renal 89% | COLO 205 colon 90.1%

CCN(CCN(C)C)C(=O)CNCc1cc(C(N)=O)ccn1
inactive: NCI-H23 lung 101% | NCI-H226 lung 89.1% | NCI-H322M lung 106% | HOP-62 NSCLC 87% | NCI-H460 lung 108% | HOP-92 NSCLC 87.2% | NCI-H522 lung 78.1% | A549/ATCC NSCLC 72.4% | 786-0 renal 103% | COLO 205 colon 108%

C=CC(=O)Nc1cccc(Oc2nc(Nc3ccc(N4CCN(C)CC4)cc3)nc3ccsc23)c1
inactive: NCI-H23 lung 32.2%
active: NCI-H226 lung -2.55% | NCI-H322M lung 4.69% | HOP-62 NSCLC -62% | NCI-H460 lung -59.8% | HOP-92 NSCLC -70.8% | NCI-H522 lung -77.1% | A549/ATCC NSCLC -74.1% | 786-0 renal -84% | COLO 205 colon -83.3%

Cn1ccnc1C(=O)/C=C/c1ccc(CC(=O)Nc2ccc(Br)cc2)cc1
inactive: NCI-H23 lung 24.5% | NCI-H226 lung 43.2% | HOP-92 NSCLC 61.1%
active: NCI-H322M lung 6.4% | HOP-62 NSCLC -32.7% | NCI-H460 lung -11.2% | NCI-H522 lung 2.89% | A549/ATCC NSCLC 3.64% | 786-0 renal 7.96% | COLO 205 colon 6.56%

CN1CC[C@H](c2c(O)cc(O)c3c(=O)cc(-c4ccccc4Cl)oc23)[C@H](O)C1
active: NCI-H23 lung -17.3% | NCI-H226 lung 3.69% | NCI-H322M lung -5.32% | HOP-62 NSCLC -17.2% | NCI-H460 lung 3.22% | HOP-92 NSCLC -6.87% | NCI-H522 lung -23.9% | A549/ATCC NSCLC 5.9% | 786-0 renal 7.41% | COLO 205 colon -55%

COc1ccc(CCCc2c3[n+](cc4c(OC)c(OC)ccc24)CCc2cc4c(cc2-3)OCO4)cc1
active: COLO 205 colon -11.2%
inactive: NCI-H23 lung 47.4% | NCI-H226 lung 88.4% | NCI-H322M lung 96.1% | HOP-62 NSCLC 78.6% | NCI-H460 lung 52.4% | HOP-92 NSCLC 77.8% | NCI-H522 lung 38.7% | A549/ATCC NSCLC 61.2% | 786-0 renal 92.2%

COc1cc2ncnc(Nc3cccc(Cl)c3F)c2cc1OC(=O)N1CCN(C)C[C@H]1C
inactive: NCI-H23 lung 92% | NCI-H226 lung 75.7% | NCI-H322M lung 10.5% | HOP-62 NSCLC 61.8% | NCI-H460 lung 90.2% | HOP-92 NSCLC 51.9% | NCI-H522 lung 16.2% | A549/ATCC NSCLC 40.8% | 786-0 renal 75.6% | COLO 205 colon 79.5%

O=C(/C=C/c1ccc2c(c1)OCO2)c1c(O)c2ccccc2oc1=O
inactive: NCI-H23 lung 102% | NCI-H226 lung 107% | NCI-H322M lung 107% | HOP-62 NSCLC 80.9% | NCI-H460 lung 103% | HOP-92 NSCLC 103% | NCI-H522 lung 75.7% | A549/ATCC NSCLC 76.5% | 786-0 renal 99.8% | COLO 205 colon 99.3%

CCOC(=O)C1=C(C)N=C2Sc3cc(OC(F)(F)F)ccc3N2[C@H]1c1ccccn1
inactive: NCI-H23 lung 48.8% | NCI-H226 lung 57.6% | NCI-H322M lung 50.2% | HOP-62 NSCLC 47.6% | NCI-H460 lung 15.2% | HOP-92 NSCLC 68% | NCI-H522 lung 48.5% | A549/ATCC NSCLC 30.1% | 786-0 renal 59.1% | COLO 205 colon 36.7%

CC1(O)CCC2CC3OC3(C)CCC3OC3(C)C(O)CC1C2(C)C (stereo not given)
active: HOP-92 NSCLC -15.9%
inactive: NCI-H23 lung 96% | NCI-H226 lung 115% | NCI-H322M lung 115% | HOP-62 NSCLC 116% | NCI-H460 lung 120% | NCI-H522 lung 97.6% | A549/ATCC NSCLC 92.8% | 786-0 renal 104% | COLO 205 colon 109%

CCN(CCCOc1ccc2c(Nc3cc(CC(=O)Nc4cccc(F)c4)[nH]n3)ncnc2c1)CCOP(=O)(O)O
active: COLO 205 colon -7.95%
inactive: NCI-H23 lung 73.4% | NCI-H226 lung 93.8% | NCI-H322M lung 68.5% | HOP-62 NSCLC 56.7% | NCI-H460 lung 45% | HOP-92 NSCLC 87.6% | NCI-H522 lung 44% | A549/ATCC NSCLC 44.1% | 786-0 renal 86.5%

COc1ccc(C2CC(=O)c3c(O)c(OC)c(OC)c(OC)c3O2)c(O)c1 (stereo not given)
active: NCI-H460 lung 9.27%
inactive: NCI-H23 lung 27.5% | NCI-H226 lung 66.8% | NCI-H322M lung 51.4% | HOP-62 NSCLC 64.9% | HOP-92 NSCLC 77.9% | NCI-H522 lung 12% | A549/ATCC NSCLC 28.1% | 786-0 renal 47.2% | COLO 205 colon 57.3%

Cc1sc2c(c1C)c(=O)nc1c(-c3nc4ccccc4s3)n[nH]n12
inactive: NCI-H23 lung 88.7% | NCI-H226 lung 87.4% | NCI-H322M lung 96.2% | HOP-62 NSCLC 90.1% | NCI-H460 lung 96.7% | HOP-92 NSCLC 88.7% | NCI-H522 lung 90.8% | A549/ATCC NSCLC 97.2% | 786-0 renal 105% | COLO 205 colon 103%

COc1cccc(NC(=O)Nc2ccc(Nc3ncnc4sc5c(c34)CCN(C(=O)CCl)C5)cc2)c1
inactive: NCI-H23 lung 96.7% | NCI-H226 lung 88.9% | NCI-H322M lung 96.8% | HOP-62 NSCLC 88.7% | NCI-H460 lung 98.1% | HOP-92 NSCLC 97.1% | NCI-H522 lung 71.6% | A549/ATCC NSCLC 91% | 786-0 renal 103% | COLO 205 colon 104%

O=C(c1ccc(F)c(F)c1Nc1ccc(I)cc1F)N1CC(O)([C@@H]2CCCCN2)C1
inactive: NCI-H23 lung 13.9% | NCI-H226 lung 39.4% | NCI-H322M lung 13.5% | HOP-62 NSCLC 17.7% | NCI-H460 lung 18.8% | NCI-H522 lung 18.8% | A549/ATCC NSCLC 14.2% | 786-0 renal 29.1%
active: HOP-92 NSCLC -47.8% | COLO 205 colon -63.9%

COc1cc2nccc(Oc3ccc(NC(=O)C4(C(=O)Nc5ccc(F)cc5)CC4)cc3)c2cc1OC
inactive: NCI-H23 lung 14.4% | NCI-H226 lung 11.7% | NCI-H322M lung 12.1% | NCI-H522 lung 11.4% | 786-0 renal 13.1%
active: HOP-62 NSCLC 9.04% | NCI-H460 lung 6.12% | HOP-92 NSCLC -36.9% | A549/ATCC NSCLC 2.35% | COLO 205 colon -44.7%

Cc1cnc(Nc2ccc(OCCN3CCCC3)cc2)nc1Nc1cccc(S(=O)(=O)NC(C)(C)C)c1
active: NCI-H226 lung -61.9% | HOP-62 NSCLC -8.87% | HOP-92 NSCLC -72.1% | NCI-H522 lung -46.4% | A549/ATCC NSCLC -53.6% | 786-0 renal -84.8% | COLO 205 colon -67.6%
inactive: NCI-H23 lung 15.8% | NCI-H322M lung 28% | NCI-H460 lung 10.4%

Cc1cc2c(-c3nc4ccccn4c3NC34CC5CC(CC(C5)C3)C4)c(O)c(O)cc2c(O)c1-c1c(C)cc2c(-c3nc4ccccn4c3NC34CC5CC(CC(C5)C3)C4)c(O)c(O)cc2c1O
active: NCI-H23 lung -1.87% | HOP-62 NSCLC 1.34% | NCI-H460 lung 5.53% | HOP-92 NSCLC -9.41% | NCI-H522 lung -5.03% | A549/ATCC NSCLC 2.96% | 786-0 renal -12% | COLO 205 colon 6.77%
inactive: NCI-H226 lung 12.7% | NCI-H322M lung 30.2%

CN1CCN(c2ccc(C(=O)Nc3n[nH]c4ccc(Cc5cc(F)cc(F)c5)cc34)c(NC3CCOCC3)c2)CC1
active: NCI-H226 lung -5.76% | HOP-62 NSCLC -34.8% | NCI-H460 lung -80.3% | HOP-92 NSCLC -68.6% | NCI-H522 lung -70.6% | A549/ATCC NSCLC -51.7% | 786-0 renal -95.1% | COLO 205 colon -73.6%
inactive: NCI-H23 lung 11% | NCI-H322M lung 33.8%

CN1CCN(c2nc(C3=C(c4c[nH]c5ccccc45)C(=O)NC3=O)c3ccccc3n2)CC1
active: COLO 205 colon -2.65%
inactive: NCI-H23 lung 70.1% | NCI-H226 lung 73.8% | NCI-H322M lung 29.2% | HOP-62 NSCLC 44.3% | NCI-H460 lung 87.5% | HOP-92 NSCLC 80.7% | NCI-H522 lung 68% | A549/ATCC NSCLC 51.7% | 786-0 renal 92.8%

NC1(c2ccc(-c3nc4ccn5c(=O)[nH]nc5c4cc3-c3ccccc3)cc2)CCC1
active: NCI-H522 lung 5.02% | 786-0 renal 9.74% | COLO 205 colon -19.8%
inactive: NCI-H23 lung 73.5% | NCI-H226 lung 67.7% | NCI-H322M lung 59.2% | HOP-62 NSCLC 50.3% | NCI-H460 lung 23.6% | HOP-92 NSCLC 23.2% | A549/ATCC NSCLC 32.8%

CCc1cc2c(cc1N1CCC(N3CCOCC3)CC1)C(C)(C)c1[nH]c3cc(C#N)ccc3c1C2=O
inactive: NCI-H23 lung 14.5%
active: NCI-H226 lung -35% | NCI-H322M lung -12.5% | HOP-62 NSCLC -61.7% | NCI-H460 lung 1.34% | HOP-92 NSCLC -10.9% | NCI-H522 lung -38.5% | A549/ATCC NSCLC 7.92% | 786-0 renal -45.7% | COLO 205 colon -42.5%

C[C@H]1Oc2cc(cnc2N)-c2c(nn(C)c2C#N)CN(C)C(=O)c2ccc(F)cc21
inactive: NCI-H23 lung 84% | NCI-H226 lung 92.2% | NCI-H322M lung 104% | HOP-62 NSCLC 50% | NCI-H460 lung 96.7% | HOP-92 NSCLC 48.4% | NCI-H522 lung 66.5% | A549/ATCC NSCLC 66.1% | 786-0 renal 77.9% | COLO 205 colon 36.3%
